# According to article PMC7862700, “An all-to-all approach to the identification of sequence-specific readers for epigenetic DNA modifications on cytosine”:
# Columns and labels:
# Assay in all cases: DAPPL (digital affinity profiling via proximity ligation, sequencing); 10 mM Tris-HCl pH 7.5, 50 mM NaCl, 1 mM DTT, 4% glycerol, room temperature, 30 min; GST-TFs on glutathione beads, 16-mer random dsDNA library, 0.1% formaldehyde crosslink after washing; high values mean tight binding
# FEV = target: T1, FEV (Homo sapiens, UniProt Q99581 1-238); details: protein: recombinant; tags: N-terminal GST; dsDNA, one strand shown
# T1 sequence: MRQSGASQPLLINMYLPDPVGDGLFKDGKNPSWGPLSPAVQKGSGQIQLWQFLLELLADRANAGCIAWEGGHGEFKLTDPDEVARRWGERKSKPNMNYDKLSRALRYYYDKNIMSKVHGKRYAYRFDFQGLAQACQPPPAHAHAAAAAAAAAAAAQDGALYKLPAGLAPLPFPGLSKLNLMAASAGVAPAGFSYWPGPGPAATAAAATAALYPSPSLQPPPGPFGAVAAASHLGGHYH
# Method in brief: (§1)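 Human transcription factors fused to GST were expressed in yeast, captured on glutathione beads, given DNA barcodes and pooled with a GST-only negative control. Pools were incubated with 200 nmole of a 16-mer random double-stranded DNA library in Tris/NaCl/DTT/glycerol buffer at room temperature for 30 min. They were then washed, crosslinked with 0.1% formaldehyde, proximity-ligated (BsaI/T4 ligase, 1 h, 37 °C), PCR-amplified and sequenced on an Illumina NextSeq500. Binding signal is each 6-mer's read frequency for a factor divided by its frequency for the GST control.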
# ETV5 = ETV5 (Homo sapiens, UniProt P41161 1-510); details: protein: recombinant; tags: N-terminal GST; dsDNA, one strand shown
# Method in brief: as §1
# HSF1 = HSF1 (Homo sapiens, UniProt Q00613 1-529); details: protein: recombinant; tags: N-terminal GST; chain copies: 3; dsDNA, one strand shown
# Method in brief: as §1
# SPIC = target: T2, SPIC (Homo sapiens, UniProt Q8N5J4 1-248); details: protein: recombinant; tags: N-terminal GST; dsDNA, one strand shown
# T2 sequence: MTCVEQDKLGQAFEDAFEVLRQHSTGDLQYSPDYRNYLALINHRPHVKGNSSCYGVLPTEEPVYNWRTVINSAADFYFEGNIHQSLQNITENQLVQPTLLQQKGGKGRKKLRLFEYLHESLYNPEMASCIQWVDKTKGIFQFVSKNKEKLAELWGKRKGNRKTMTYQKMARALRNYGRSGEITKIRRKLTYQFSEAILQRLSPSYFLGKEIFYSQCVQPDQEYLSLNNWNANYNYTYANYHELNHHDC
# Method in brief: as §1
# ELF4 = ELF4 (Homo sapiens, UniProt Q99607 1-663); details: protein: recombinant; tags: N-terminal GST; dsDNA, one strand shown
# Method in brief: as §1
# ELK4 = target: T3, ELK4 (Homo sapiens, UniProt P28324-2 1-405); details: protein: recombinant; tags: N-terminal GST; dsDNA, one strand shown
# T3 sequence: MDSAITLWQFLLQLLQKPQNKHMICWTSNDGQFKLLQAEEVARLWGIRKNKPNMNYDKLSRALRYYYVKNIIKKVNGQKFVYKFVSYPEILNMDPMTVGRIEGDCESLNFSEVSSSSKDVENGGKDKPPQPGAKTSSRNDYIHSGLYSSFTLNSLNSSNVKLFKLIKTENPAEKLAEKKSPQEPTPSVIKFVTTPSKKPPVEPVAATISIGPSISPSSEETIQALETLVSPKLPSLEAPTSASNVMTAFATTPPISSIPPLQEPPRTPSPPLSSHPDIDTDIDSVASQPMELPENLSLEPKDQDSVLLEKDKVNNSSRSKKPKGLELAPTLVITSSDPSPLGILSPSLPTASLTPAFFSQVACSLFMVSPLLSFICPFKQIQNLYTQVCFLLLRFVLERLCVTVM
# Method in brief: as §1
# ETV2 = target: T4, ETV2 (Homo sapiens, UniProt O00321 1-342); details: protein: recombinant; tags: N-terminal GST; dsDNA, one strand shown
# T4 sequence: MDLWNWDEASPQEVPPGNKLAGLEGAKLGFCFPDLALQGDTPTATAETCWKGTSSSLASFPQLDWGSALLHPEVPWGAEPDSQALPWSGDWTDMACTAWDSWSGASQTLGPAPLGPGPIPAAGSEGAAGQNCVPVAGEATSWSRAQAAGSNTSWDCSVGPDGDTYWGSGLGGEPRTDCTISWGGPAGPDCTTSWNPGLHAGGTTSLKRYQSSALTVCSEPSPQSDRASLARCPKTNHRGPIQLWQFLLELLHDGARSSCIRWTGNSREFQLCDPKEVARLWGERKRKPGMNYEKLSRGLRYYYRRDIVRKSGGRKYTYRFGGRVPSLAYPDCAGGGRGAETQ
# Method in brief: as §1
# ELF3 = target: T5, ELF3 (Homo sapiens, UniProt P78545 1-371); details: protein: recombinant; tags: N-terminal GST; dsDNA, one strand shown
# T5 sequence: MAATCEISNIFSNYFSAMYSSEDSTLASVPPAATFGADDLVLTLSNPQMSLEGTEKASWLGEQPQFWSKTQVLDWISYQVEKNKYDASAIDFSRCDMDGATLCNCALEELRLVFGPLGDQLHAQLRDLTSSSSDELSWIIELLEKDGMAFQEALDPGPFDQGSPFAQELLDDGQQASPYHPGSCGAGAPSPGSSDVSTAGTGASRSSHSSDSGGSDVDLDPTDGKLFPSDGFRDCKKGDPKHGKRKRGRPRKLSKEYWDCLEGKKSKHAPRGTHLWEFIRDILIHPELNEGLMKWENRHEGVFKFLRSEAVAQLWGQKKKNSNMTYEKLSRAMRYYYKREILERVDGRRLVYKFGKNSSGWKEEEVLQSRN
# Method in brief: as §1
# CRX = CRX (Homo sapiens, UniProt O43186 1-299); details: protein: recombinant; tags: N-terminal GST; dsDNA, one strand shown
# Method in brief: as §1
# ETV1 = ETV1 (Homo sapiens, UniProt P50549 1-477); details: protein: recombinant; tags: N-terminal GST; dsDNA, one strand shown
# Method in brief: as §1
# ERF = target: T6, ERF (Homo sapiens, UniProt P50548 1-548); details: protein: recombinant; tags: N-terminal GST; dsDNA, one strand shown
# T6 sequence: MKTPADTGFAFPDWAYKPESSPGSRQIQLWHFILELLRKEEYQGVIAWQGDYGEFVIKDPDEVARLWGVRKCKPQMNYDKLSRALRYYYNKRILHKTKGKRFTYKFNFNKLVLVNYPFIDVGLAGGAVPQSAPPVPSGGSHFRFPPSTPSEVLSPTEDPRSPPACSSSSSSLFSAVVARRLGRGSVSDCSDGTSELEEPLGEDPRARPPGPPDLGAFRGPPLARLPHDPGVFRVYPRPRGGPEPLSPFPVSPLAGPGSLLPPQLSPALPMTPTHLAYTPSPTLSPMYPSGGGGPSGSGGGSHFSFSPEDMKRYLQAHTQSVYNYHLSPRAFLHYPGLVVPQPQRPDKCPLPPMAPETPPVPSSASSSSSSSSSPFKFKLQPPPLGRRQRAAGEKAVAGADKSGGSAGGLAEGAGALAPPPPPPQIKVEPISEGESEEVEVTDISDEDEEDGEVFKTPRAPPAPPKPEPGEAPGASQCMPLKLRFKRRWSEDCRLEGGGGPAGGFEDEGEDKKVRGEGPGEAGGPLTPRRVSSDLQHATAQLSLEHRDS
# Method in brief: as §1
# ETV3L = target: T7, ETV3L (Homo sapiens, UniProt Q6ZN32 1-361); details: protein: recombinant; tags: N-terminal GST; dsDNA, one strand shown
# T7 sequence: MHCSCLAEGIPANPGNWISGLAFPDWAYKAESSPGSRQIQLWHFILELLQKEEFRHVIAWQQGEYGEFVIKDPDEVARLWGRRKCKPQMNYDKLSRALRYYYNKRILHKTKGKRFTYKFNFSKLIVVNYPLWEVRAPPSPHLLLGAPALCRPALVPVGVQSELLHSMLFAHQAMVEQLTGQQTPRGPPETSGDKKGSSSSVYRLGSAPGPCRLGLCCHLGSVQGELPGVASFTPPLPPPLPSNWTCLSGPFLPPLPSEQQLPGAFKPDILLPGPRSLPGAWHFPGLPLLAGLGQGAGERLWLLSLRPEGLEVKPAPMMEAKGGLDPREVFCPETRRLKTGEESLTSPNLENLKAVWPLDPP
# Method in brief: as §1
# ETS2 = target: T8, ETS2 (Homo sapiens, UniProt P15036 1-469); details: protein: recombinant; tags: N-terminal GST; dsDNA, one strand shown
# T8 sequence: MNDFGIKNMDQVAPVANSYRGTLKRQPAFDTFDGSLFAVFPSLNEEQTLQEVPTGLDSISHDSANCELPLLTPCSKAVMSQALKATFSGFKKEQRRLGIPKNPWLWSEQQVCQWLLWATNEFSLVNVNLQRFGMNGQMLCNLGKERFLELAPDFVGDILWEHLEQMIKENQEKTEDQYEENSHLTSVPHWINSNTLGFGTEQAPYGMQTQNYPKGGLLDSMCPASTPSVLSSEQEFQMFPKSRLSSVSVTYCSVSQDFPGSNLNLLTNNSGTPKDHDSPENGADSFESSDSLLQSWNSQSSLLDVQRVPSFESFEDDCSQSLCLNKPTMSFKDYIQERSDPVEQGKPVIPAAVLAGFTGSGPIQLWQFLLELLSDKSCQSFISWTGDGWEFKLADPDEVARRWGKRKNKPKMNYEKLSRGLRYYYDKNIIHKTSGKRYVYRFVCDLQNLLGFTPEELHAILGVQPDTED
# Method in brief: as §1
# SPDEF = target: T9, SPDEF (Homo sapiens, UniProt O95238 1-335); details: protein: recombinant; tags: N-terminal GST; dsDNA, one strand shown
# T9 sequence: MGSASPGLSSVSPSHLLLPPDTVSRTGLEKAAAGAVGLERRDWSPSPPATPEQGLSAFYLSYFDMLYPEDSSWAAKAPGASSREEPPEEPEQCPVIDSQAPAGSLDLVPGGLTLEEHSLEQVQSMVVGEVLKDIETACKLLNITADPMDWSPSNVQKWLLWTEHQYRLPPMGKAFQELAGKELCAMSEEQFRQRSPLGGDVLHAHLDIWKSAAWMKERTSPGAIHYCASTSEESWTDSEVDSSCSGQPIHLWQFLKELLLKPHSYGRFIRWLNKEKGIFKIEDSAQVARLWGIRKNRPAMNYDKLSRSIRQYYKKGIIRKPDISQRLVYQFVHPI
# Method in brief: as §1
# ETV7 = target: T10, ETV7 (Homo sapiens, UniProt Q9Y603 1-341); details: protein: recombinant; tags: N-terminal GST; dsDNA, one strand shown
# T10 sequence: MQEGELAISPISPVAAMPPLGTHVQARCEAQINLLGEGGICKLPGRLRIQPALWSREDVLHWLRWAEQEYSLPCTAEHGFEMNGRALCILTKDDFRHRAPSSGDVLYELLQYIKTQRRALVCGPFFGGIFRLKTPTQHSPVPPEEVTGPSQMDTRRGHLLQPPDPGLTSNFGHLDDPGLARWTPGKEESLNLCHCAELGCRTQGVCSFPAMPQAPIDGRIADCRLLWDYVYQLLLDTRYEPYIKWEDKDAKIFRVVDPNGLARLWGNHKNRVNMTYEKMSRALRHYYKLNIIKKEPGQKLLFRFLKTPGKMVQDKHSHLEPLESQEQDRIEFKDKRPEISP
# Method in brief: as §1
# ELF5 = target: T11, ELF5 (Homo sapiens, UniProt Q9UKW6-2 1-255); details: protein: recombinant; tags: N-terminal GST; dsDNA, one strand shown
# T11 sequence: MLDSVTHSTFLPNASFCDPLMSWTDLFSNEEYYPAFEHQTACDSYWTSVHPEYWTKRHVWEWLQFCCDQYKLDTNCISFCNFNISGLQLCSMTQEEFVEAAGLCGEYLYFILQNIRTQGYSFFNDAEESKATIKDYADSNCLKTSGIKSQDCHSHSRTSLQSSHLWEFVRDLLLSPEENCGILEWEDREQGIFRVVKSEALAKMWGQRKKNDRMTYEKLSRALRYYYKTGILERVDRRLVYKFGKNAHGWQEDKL
# Method in brief: as §1
# ETV3 = target: T12, ETV3 (Homo sapiens, UniProt P41162-2 1-143); details: protein: recombinant; tags: N-terminal GST; dsDNA, one strand shown
# T12 sequence: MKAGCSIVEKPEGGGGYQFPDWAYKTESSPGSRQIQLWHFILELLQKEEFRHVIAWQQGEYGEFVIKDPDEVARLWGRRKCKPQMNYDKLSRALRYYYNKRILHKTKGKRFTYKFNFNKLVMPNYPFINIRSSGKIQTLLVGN
# Method in brief: as §1
# ETV6 = ETV6 (Homo sapiens, UniProt P41212 1-452); details: protein: recombinant; tags: N-terminal GST; dsDNA, one strand shown
# Method in brief: as §1
# Sequence of ELF4 (Q99607 whole entry): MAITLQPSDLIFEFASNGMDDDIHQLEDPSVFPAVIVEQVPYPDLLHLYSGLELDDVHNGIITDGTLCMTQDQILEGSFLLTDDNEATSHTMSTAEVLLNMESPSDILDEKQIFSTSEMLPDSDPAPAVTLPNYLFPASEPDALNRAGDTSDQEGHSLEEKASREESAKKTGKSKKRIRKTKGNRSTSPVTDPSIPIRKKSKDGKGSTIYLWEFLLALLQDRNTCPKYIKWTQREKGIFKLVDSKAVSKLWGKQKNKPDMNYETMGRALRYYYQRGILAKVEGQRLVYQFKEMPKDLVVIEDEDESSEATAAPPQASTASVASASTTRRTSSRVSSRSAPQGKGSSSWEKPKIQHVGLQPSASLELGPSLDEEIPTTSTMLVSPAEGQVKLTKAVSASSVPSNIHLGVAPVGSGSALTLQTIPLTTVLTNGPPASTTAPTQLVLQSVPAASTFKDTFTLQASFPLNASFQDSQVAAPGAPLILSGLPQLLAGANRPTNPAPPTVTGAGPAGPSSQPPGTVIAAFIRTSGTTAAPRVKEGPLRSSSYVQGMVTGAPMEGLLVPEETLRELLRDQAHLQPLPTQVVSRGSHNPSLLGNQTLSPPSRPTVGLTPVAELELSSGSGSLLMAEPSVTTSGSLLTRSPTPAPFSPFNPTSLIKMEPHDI
# Sequence of HSF1 (Q00613 whole entry): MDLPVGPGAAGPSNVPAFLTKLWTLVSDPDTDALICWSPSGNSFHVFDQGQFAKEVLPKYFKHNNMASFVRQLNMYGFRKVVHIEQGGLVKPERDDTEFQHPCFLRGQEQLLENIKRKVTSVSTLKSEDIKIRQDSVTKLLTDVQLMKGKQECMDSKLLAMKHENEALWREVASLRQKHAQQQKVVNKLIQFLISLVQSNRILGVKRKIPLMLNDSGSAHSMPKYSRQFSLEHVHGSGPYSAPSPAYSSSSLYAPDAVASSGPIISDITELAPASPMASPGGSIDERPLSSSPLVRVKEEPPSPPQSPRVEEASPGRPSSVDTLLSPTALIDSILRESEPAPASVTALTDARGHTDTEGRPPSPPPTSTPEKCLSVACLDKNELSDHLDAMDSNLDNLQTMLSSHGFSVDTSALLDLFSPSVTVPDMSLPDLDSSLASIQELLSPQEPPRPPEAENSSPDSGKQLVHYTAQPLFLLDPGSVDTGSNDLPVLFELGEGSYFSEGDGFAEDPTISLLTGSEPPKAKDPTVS
# Sequence of CRX (O43186 whole entry): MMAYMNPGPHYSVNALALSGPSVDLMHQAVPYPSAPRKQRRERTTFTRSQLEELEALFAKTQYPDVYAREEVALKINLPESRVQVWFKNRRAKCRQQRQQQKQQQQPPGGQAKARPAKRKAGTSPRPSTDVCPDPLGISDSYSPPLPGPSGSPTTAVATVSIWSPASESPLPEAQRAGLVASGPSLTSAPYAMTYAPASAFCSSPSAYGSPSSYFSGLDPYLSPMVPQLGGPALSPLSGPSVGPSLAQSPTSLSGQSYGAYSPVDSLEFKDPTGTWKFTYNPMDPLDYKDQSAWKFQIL
# Sequence of ETV5 (P41161 whole entry): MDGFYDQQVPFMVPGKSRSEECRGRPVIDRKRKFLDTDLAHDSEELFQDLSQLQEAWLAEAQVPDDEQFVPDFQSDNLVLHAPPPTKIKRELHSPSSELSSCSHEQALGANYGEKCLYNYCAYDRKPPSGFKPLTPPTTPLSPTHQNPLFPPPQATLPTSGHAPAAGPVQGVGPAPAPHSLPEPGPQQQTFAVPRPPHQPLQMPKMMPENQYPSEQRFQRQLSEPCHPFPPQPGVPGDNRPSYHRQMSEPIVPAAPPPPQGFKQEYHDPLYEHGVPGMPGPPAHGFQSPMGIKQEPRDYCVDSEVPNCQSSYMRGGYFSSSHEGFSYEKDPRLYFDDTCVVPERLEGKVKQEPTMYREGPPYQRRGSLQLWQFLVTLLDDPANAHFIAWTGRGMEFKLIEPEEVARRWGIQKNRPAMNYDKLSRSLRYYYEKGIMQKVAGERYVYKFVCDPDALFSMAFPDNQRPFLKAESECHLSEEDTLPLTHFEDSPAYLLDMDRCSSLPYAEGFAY
# Sequence of ETV1 (P50549 whole entry): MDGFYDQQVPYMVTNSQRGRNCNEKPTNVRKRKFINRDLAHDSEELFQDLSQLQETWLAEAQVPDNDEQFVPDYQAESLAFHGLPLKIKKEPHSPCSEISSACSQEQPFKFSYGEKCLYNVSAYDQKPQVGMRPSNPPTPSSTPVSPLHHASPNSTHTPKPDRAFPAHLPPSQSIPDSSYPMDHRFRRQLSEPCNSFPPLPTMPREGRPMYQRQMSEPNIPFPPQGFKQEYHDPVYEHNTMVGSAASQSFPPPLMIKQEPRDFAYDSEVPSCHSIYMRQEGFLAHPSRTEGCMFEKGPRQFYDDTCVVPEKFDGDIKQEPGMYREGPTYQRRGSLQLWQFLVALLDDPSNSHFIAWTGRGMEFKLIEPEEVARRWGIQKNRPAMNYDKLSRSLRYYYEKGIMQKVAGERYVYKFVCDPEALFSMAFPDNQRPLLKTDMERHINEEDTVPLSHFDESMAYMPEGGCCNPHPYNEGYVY
# Sequence of ETV6 (P41212 whole entry): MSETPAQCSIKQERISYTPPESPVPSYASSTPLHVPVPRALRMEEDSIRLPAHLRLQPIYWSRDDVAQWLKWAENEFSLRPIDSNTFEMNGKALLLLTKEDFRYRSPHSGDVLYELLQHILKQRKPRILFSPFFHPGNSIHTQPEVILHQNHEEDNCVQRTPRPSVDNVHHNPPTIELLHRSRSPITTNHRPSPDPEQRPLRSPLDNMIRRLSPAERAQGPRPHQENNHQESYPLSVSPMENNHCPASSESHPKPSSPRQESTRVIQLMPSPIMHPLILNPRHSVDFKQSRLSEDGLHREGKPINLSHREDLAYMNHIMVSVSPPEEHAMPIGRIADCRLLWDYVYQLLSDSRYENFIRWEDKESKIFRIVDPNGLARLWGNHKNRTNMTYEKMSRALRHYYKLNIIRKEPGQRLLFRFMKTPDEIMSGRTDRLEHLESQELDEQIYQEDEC
sequence,measurement,setting,value
TCTCGG,binding signal,FEV,"1.31 fold enrichment (6-mer frequency, TF over GST control)"
same,binding signal,ETV5,"1.41 fold enrichment (6-mer frequency, TF over GST control)"
same,binding signal,HSF1,"1.89 fold enrichment (6-mer frequency, TF over GST control)"
same,binding signal,SPIC,"1.1 fold enrichment (6-mer frequency, TF over GST control)"
same,binding signal,ELF4,"1.4 fold enrichment (6-mer frequency, TF over GST control)"
same,binding signal,ELK4,"1.38 fold enrichment (6-mer frequency, TF over GST control)"
same,binding signal,ETV2,"1.48 fold enrichment (6-mer frequency, TF over GST control)"
same,binding signal,ELF3,"1.33 fold enrichment (6-mer frequency, TF over GST control)"
same,binding signal,CRX,"1.44 fold enrichment (6-mer frequency, TF over GST control)"
same,binding signal,ETV1,"1.38 fold enrichment (6-mer frequency, TF over GST control)"
same,binding signal,ERF,"1.24 fold enrichment (6-mer frequency, TF over GST control)"
same,binding signal,ETV3L,"1.48 fold enrichment (6-mer frequency, TF over GST control)"
same,binding signal,ETS2,"1.3 fold enrichment (6-mer frequency, TF over GST control)"
same,binding signal,SPDEF,"1.24 fold enrichment (6-mer frequency, TF over GST control)"
same,binding signal,ETV7,"1.23 fold enrichment (6-mer frequency, TF over GST control)"
same,binding signal,ELF5,"1.32 fold enrichment (6-mer frequency, TF over GST control)"
same,binding signal,ETV3,"1.37 fold enrichment (6-mer frequency, TF over GST control)"
same,binding signal,ETV6,"1.33 fold enrichment (6-mer frequency, TF over GST control)"
